Laboratory results reported in PubChem BioAssay (EPA / NIEHS).
“And” between values parts separate entries of the source, which are not always exact repeats. Identical values can stand only once. Some compounds were tested as several samples or in several runs, with calls that do not always agree. The source made the active and inactive calls. Rule for the calls: active = hit-call score of the fitted dose curve at least 0.9, where 1 is the maximum; inactive = score below 0.9.

Assay: ATG_E_Box_CIS: Attagene CIS-FACTORIAL HepG2 Assay for human Enhancer Box (E-box) (AID 2282936)
Conditions: HepG2 E-box cis-reporter transcription, actives raise or lower the signal
Experimental: ATG_CIS is a cell-based, multiplexed-readout assay that uses HepG2, a human liver cell line, with measurements taken at 24 hours after chemical dosing in a 24-well plate.ATG_E_Box_CIS is one of 52 assay component(s) measured or calculated from the ATG_CIS assay. It is designed to make measurements of mRNA induction, a form of inducible reporter, as detected with fluorescence intensity signals by Reverse transcription polymerase chain reaction (RT-PCR) and Capillary electrophoresis technology.Data from the assay component ATG_E_Box_CIS was analyzed into 1 assay endpoint. This assay endpoint, ATG_E_Box_CIS, was analyzed with bidirectional fitting relative to DMSO as the negative control and baseline of activity. Using a type of inducible reporter, measures of mRNA for gain or loss-of-signal activity can be used to understand the reporter gene at the transcription factor-level as they relate to the gene USF1. Furthermore, this assay endpoint can be referred to as a primary readout, because this assay has produced multiple assay endpoints where this one serves a reporter gene function. To generalize the intended target to other relatable targets, this assay endpoint is annotated to the dna binding intended target family, where the subfamily is basic helix-loop-helix protein.
Human liver HepG2 cells are transiently transfected with multiple reporter transcription units (MRTUs) in 6-well plates using FuGene 6 reagent (Roche; 3 ml FuGene/1 mg DNA). The MRTU constructs are regulated by a cis-regulating element (promoter). […] A major difference between the CIS and TRANS system is that in CIS activities of endogenous TFs are measured, whereas the TRANS assay evaluates changes in activities of exogenous, chimeric NR-Gal4 proteins. […] At the end of 24 hour incubation, total RNA was isolated using TriZol reagent (Invitrogen). The isolated RNA is then reverse-transcribed using oligo(dT) primer and Mo-MLV reverse transcriptase (Invitrogen) with DNAse I (Ambion) treatment for 30 min. The one-tenth of the produced cDNA was amplified by PCR using Taq DNA polymerase (Invitrogen) and two reporter sequence-specific primers. The PCR products were fluorescently labeled by primer extension with 6-arboxyfluorescein (6-FAM) 5'-labeled reporter sequence-specific primer (2 min at 95 C, 20 s at 68 C and 10 min at 72 C) and these products were digested with 5U of HpaI (New England Biolabs) for 2h at 37 C. The fragments were purified using Qiaquick PCR columns (Qiagen), analyzed on an ABI 3130xL genetic analyzer (Applied Biosystems) with peak positions identified by using a set of X-rhodamine (ROX)-labeled MapMarker1000 molecular weight standards (BioVentures). The raw capillary electrophoresis data was processed using Attagraph software (Attagene).

SMILES	outcome	AC50
CCCCCCCCCCCCCC(=O)OCC	inactive	
CC(=N[Si](C)(C)C)O[Si](C)(C)C	inactive	
[Cl][Dy]([Cl])[Cl]	inactive	
Nc1cc([N+](=O)[O-])ccc1C(=O)O	inactive	
CC(O)CN (stereo not given)	inactive	
CC(C)N(c1ccccc1)C(C)C	inactive	
CCCO[Si](OCCC)(OCCC)OCCC	inactive	
CC(=O)OC(C)(C)C	inactive	
CCC(=O)OC(C)(C)C1CC=C(C)CC1 (stereo not given)	inactive	
CC(=O)OC(C)(C)C1CC=C(C)CC1 (stereo not given)	inactive	
CCCC1CCC(=O)CC1	inactive	
NCCN1CCNCC1	inactive	
c1ccc(Sc2ccccc2)cc1	inactive	
CCCCCC1CCC(=O)O1 (stereo not given)	inactive	
CC(C)(C)c1ccc(S)cc1	inactive	
CC1=CC(O)CC(C)(C)C1 (stereo not given)	inactive	
NC(N)=S	inactive	
c1coc(CNc2ncnc3nc[nH]c23)c1	inactive	
CCCCCCCCSCc1cc(C)c(O)c(CSCCCCCCCC)c1	inactive	
CCNC(=S)NCC	inactive	

SMILES	outcome	AC50
CC(=O)c1ccc2ccccc2c1	inactive	
CCCCOCCOCCOCCO	inactive	
CCCCCCCCCCCCCCCCCC(=O)OCCCCCCCCCCCCCC(C)C	inactive	
CN1CCc2cccc3c2[C@H]1Cc1ccc(O)c(O)c1-3		2.76 µM (active)
COC(=O)c1ccc(C(=O)OC)cc1	inactive	
O=C1OC2(c3ccc(O)cc3Oc3cc(O)ccc32)c2ccccc21	inactive	
CC(=O)c1cccnc1	inactive	
CC(=O)OCC=C(C)CCC=C(C)CCC=C(C)C	inactive	
O=C(c1ccc(OCCN2CCCCC2)cc1)c1c(-c2ccc(O)cc2)sc2cc(O)ccc12	inactive	11.1 µM (active) and 7.95 µM (active)
CC(C)(C)c1cc(CCC(=O)OCCSCCOC(=O)CCc2cc(C(C)(C)C)c(O)c(C(C)(C)C)c2)cc(C(C)(C)C)c1O	inactive	
CC(=O)c1ccc(O)cc1	inactive	
CC(=O)CCc1ccc(O)cc1	inactive	
CC1(C)CC(N)CC(C)(CN)C1 (stereo not given)	inactive	
CCCc1ccc(N)cc1	inactive	
CC(C)Cc1ccc(C(C)C(=O)O)cc1 (stereo not given)	inactive	
CCCCOCCOC(=O)c1ccccc1C(=O)OCCOCCCC	inactive	
CCCCCCCOC(C)=O	inactive	
O=S(=O)(O)CCCN1CCOCC1	inactive	
CCCCCCCCOC(C)=O	inactive	
